In the supplement of paper PMC10477191:
± gives the standard deviation of the averaged measurements.

What follows are compounds tested on Drosophila virilis antennal basiconic sensillum AB8 (assay: odor-evoked OSN spike response (post minus pre-stimulus); higher = stronger neuronal excitation). Details: odor dilution: 10^-4.
Procedure, shortened: (§1)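 Single sensillum recordings were made with a tungsten electrode at the base of antennal basiconic sensilla of restrained adult flies, with up to 3 sensilla per fly. Filter paper loaded with 10 µl of odorant at 10^−4 in mineral oil or DMSO was delivered as a 500 ms air pulse into a charcoal-filtered, humidified 1.5 l min^−1 air stream. The response is the change in spike frequency between 1-second pre- and post-stimulus windows (Auto Spike software), averaged over replicate sensilla.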

Row | Compound | odor-evoked OSN spike response [spikes/s]
1 | CCCCCCO [1-hexanol] | 239 ± 25
2 | CCCCCCOC(C)=O [Hexyl acetate] | 35.3 ± 18
3 | CCOC(=O)C(C)O (configuration not stated) [Ethyl lactate] | 44.8 ± 12
4 | CCCCCOC(C)=O [pentyl acetate] | 119 ± 24
5 | C=CC(O)CCCCC (configuration not stated) [1-octen-3-ol] | 113 ± 14
6 | CCOC(=O)CC(C)O (configuration not stated) [Ethyl-3-hydroxybutyrate] | 53 ± 9.4
7 | CCC(=O)OCCC(C)C [Isopentyl propionate] | 56.8 ± 27
8 | CCCCCC(=O)OCC [ethyl hexanoate] | 66.1 ± 8.9

These compounds were tested on Drosophila virilis antennal basiconic sensillum AB9 in the same assay as above. Details: odor dilution: 10^-4.
Procedure, shortened: as §1

Row | Compound | odor-evoked OSN spike response [spikes/s]
9 | CCCCCCO [1-hexanol] | 28.8 ± 14
10 | CCCCCCOC(C)=O [Hexyl acetate] | 53.3 ± 21
11 | CCOC(=O)C(C)O (configuration not stated) [Ethyl lactate] | 72.4 ± 20
12 | CCCCCOC(C)=O [pentyl acetate] | 80 ± 39
13 | CC(=O)C(C)O (configuration not stated) [acetoin] | 97.4 ± 24
14 | COC(=O)c1ccccc1 [methyl benzoate] | 86.1 ± 27
15 | CCCC(=O)CC [3-hexanone] | 65.5 ± 27
16 | CCCC(=O)OCC [ethyl butanoate] | 75.9 ± 26
17 | CCCOC(C)=O [propyl acetate] | 84.2 ± 24
18 | CCOC(=O)c1ccccc1 [ethyl benzoate] | 85.5 ± 21
19 | CCOC(=O)CC(C)O (configuration not stated) [Ethyl-3-hydroxybutyrate] | 58.3 ± 24
20 | CCC(=O)OCCC(C)C [Isopentyl propionate] | 86.6 ± 27
21 | CCCCCC(=O)OCC [ethyl hexanoate] | 67.4 ± 21
22 | CC(=O)OCCC(C)C [Isopentyl acetate] | 81.4 ± 33
